# USP1-UAF1 inh = USP1/UAF1 (human) deubiquitinase inhibition; O94782; 390,000 tested, 0.23% active; Potency, µM (titrated, usually from 57.1 µM), for inactives: top-dose activity change, negative = inhibition, actives largely listed as inhibitors; recombinant USP1/UAF1, Ub-Rhodamine cleavage fluorescence; note: % is set by controls: 0 for no effect and ±100 for the full control effect; nearly all actives have a fitted effect of over 60% in size
#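 USP1/UAF1 complex at 1 nM was preincubated with compound for 15 min at room temperature, then Ub-Rho substrate (150nM final) was added. Fluorescence (480/540 nm) was read kinetically, 6 reads every 60 seconds.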
# EPAC1 antagonist = antagonists of human EPAC1; O95398; EPAC1 GEF assay, Rap1b-BODIPY-GDP exchange fluorescence; Potency, µM (doses to about 115 µM), without a hit: top-dose activity change, negative = inhibition, actives largely listed as inhibitors; 360,000 tested, 0.14% active;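 note: plate controls were vehicle for no effect and positive control for full effect; nearly all actives have a fitted effect of over 50% in size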
# Target sequence (O95398 whole entry, looked up): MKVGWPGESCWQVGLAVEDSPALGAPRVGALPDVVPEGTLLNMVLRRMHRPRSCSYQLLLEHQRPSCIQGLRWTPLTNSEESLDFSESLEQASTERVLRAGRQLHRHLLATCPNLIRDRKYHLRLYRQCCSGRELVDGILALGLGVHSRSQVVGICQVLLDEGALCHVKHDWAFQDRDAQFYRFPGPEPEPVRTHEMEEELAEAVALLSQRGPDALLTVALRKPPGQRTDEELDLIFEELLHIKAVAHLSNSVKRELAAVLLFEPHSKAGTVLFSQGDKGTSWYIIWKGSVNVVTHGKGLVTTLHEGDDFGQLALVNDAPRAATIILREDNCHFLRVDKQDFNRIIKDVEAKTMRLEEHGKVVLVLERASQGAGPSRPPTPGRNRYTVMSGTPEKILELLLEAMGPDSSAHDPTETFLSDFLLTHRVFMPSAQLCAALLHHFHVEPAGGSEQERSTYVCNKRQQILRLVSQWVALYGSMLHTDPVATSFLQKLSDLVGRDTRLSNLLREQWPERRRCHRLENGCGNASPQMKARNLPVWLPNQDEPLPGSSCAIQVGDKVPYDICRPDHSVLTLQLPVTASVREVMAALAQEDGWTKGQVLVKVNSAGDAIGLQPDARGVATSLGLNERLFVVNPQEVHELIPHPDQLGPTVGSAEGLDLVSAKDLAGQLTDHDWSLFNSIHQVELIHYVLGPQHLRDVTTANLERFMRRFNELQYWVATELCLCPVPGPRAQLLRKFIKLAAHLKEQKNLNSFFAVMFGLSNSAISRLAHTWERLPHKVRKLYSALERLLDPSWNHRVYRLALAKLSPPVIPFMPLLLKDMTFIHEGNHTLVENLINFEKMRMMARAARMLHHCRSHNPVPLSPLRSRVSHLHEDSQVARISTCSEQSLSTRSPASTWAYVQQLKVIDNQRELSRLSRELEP
# EPAC2 ag = EPAC2 (human) agonism | AID 720711 | Q8WZA2 | Potency, µM (doses to about 154 µM), without a hit: at the top dose activation, hits mostly activators | EPAC2 activation, biochemical qHTS; response scale: 100% = 6.5 mM cAMP response | 360,000 tested, 0.079% active; note: nearly all actives have a fitted effect of over 50% in size
#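 In this primary screen, activation is scored as increased exchange of BODIPY-GDP from Rap1B by 100 nM EPAC2, with 50 uM GDP as competitor. Signal is normalized to the 6.5 mM cAMP agonist control.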
# EPAC1 ag = EPAC1 (human) agonism | Potency, µM (series often up to 154 µM), without a hit: top-dose activation, actives largely listed as activators | 360,000 tested, 0.073% active | EPAC1 agonist qHTS, biochemical assay; response scale: 100% = response to 6.5 mM cAMP; note: nearly all actives have a fitted effect of over 60% in size
#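 Fluorescent GDP-exchange assay: 100 nM EPAC1 with 250 nM Rap1B preloaded with BODIPY-GDP and 50 uM GDP; compounds tested as concentration series, 5 min at room temperature, then read every 5 min for 30 min (ex 480/em 540 nm); normalized to 6.5 mM cAMP.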
# EPAC2 antag = antagonists of human EPAC2. Q8WZA2. EPAC2 GEF exchange of Rap1B-BODIPY-GDP, fluorescence. Potency, µM (series often up to 114 µM), inactives show at the top dose activity, negative = inhibition, usual class: inhibitors. 360,000 tested, 0.18% active; note: % is set by controls: 0 for no effect and ±100 for the full control effect; nearly all actives have a fitted effect of over 45% in size
# Numbers without * were called inactive; i = inactive; ? = inconclusive; · = no result shown. In the library only some 0.49% were active in any assay of this set; here they are far more common. Calls come from the whole dose curve; as a rule, active = well fitted curve in the direction sought with a large enough effect; inconclusive = small, poorly fitted or top-dose-only effect, or another doubt; inactive = no such curve, though single readings can be large; an effect the other way counts as inactive or inconclusive. Potency is the fitted concentration of half-maximal effect.
SMILES,USP1-UAF1 inh,EPAC1 antagonist,EPAC2 ag,EPAC1 ag,EPAC2 antag
CC(=O)Nc1cccc2c1C(=O)N(c1cccc(C)c1)C2=O,-14.8%,-22.7%,8.4%,12.3%,0.0%
COc1ccc(-c2cnc(C)o2)cc1S(=O)(=O)Nc1ccc(C)c(F)c1,-28.4%,·,·,·,·
Cc1ccc(NC2=CC(=O)C(=O)c3ccccc32)cc1,25.1µM*,-22.1%,-1.1%,0.1%,10.0%
O=C(NCCS(=O)(=O)N1CCN(c2ccccc2F)CC1)c1ccccc1C(F)(F)F,-15.3%,·,·,·,·
O=C1C=C(NCCc2cc(Br)c(O)c(Br)c2)C(=O)c2ncccc21,3.55µM*,50.1µM*,-1.1%,15.1%,79.4µM*
Cc1ccc(NC(=O)COC(=O)Cn2c(C)csc2=O)c([N+](=O)[O-])c1,-20.5%,-2.9%,6.8%,100µM*,12.2%
Cc1oc2c(c1C(=O)c1ccccc1)C(=O)C(=O)c1ccccc1-2,12.6µM*,?,6.1%,23.9%,?
CN(C)c1ccc(-c2cc3ccccc3c(=O)o2)cc1,-27.1%,11.7%,100µM*,-0.6%,93.8%
CC(=O)Nc1ccc(NC2=CC(=O)c3ccccc3C2=O)cc1,-9.4%,-0.5%,1.2%,14.1%,-5.4%
CCOC(=O)Cn1c(=O)n(-c2ccccc2OC)c2nc(-c3ccc(C(C)C)cc3)nc(C(N)=O)c21,-22.9%,·,·,·,·
COc1cc(/C=C2/SC(=S)N(CC(=O)O)C2=O)ccc1OC(=O)c1cccs1,-14.1%,79.4µM*,12.2%,-8.3%,?
COc1cccc(NC2=C(NCCO)C(=O)c3ccccc3C2=O)c1,?,-7.4%,2.5%,3.4%,-15.9%
CN(C1=C(NC(=O)c2ccccc2)C(=O)c2ccccc2C1=O)C1CCS(=O)(=O)C1 (configuration not stated),10µM*,-17.0%,-8.6%,-29.6%,-23.3%
COc1ccc(C(=O)Nc2ccc3c(c2)N(C2CCCC2)C(=O)c2ccccc2S3)cc1OC,4.3%,·,·,·,·
Oc1ccccc1-c1nc(NCc2cccnc2)c2ccccc2n1,-3.6%,-11.6%,2.8%,18.6%,-12.3%
CCCc1ccc(C2Sc3ccccc3NC3=C2C(=O)c2ccccc23)cc1 (configuration not stated),-16.2%,·,·,·,·
CCN1CCC(N(Cc2cccc(OC)c2)C(=O)Nc2cccc(C(F)(F)F)c2)CC1,-34.1%,·,·,·,·
NC(=O)c1c(NC(=O)c2ccccc2)sc2c1CCN(Cc1ccccc1)C2,8.91µM*,0.7%,89.1µM*,6.3%,22.7%
COc1ccccc1N1CCN(C(=O)c2cnc(N3CCCCC3)c3ccccc23)CC1,17.3%,·,·,·,·
C#CCOCCOCCOCCNc1nc(N2CCN(C(=O)CCCCCCCCCCNC(=O)Cn3cc(C[C@@H](C)O)nn3)CC2)nc(N2CCN(C(=O)CCCCCCCCCCNC(=O)[C@@H]([C@H](C)CC)n3cc(CCCCCN)nn3)CC2)n1,?,50.1µM*,16.1%,19.0%,-28.5%
Cn1c(=O)c(/C=C/c2ccc(F)cc2)nc2ccccc21,-15.6%,-2.8%,2.0%,-16.1%,8.4%
COc1ccc(S(=O)(=O)Nc2cc(SCC(=O)O)c(O)c3ccccc23)cc1,31.6µM*,79.4µM*,5.2%,18.7%,3.2%
CC(C)OC(=O)c1c2c(n3ccccc13)C(=O)c1ccccc1C2=O,28.2µM*,-10.4%,5.4%,-3.7%,-10.2%
Cc1csc(=O)n1CC(=O)OCC(=O)Nc1cc([N+](=O)[O-])ccc1Cl,-3.3%,11.4%,11.3%,3.3%,-4.9%
O=C(Nc1cccc(C(F)(F)F)c1)c1ccc2nc(-c3ccco3)c(-c3ccco3)nc2c1,28.2µM*,35.5µM*,-28.4%,-30.5%,?
SMILES,USP1-UAF1 inh,EPAC1 antagonist,EPAC2 ag,EPAC1 ag,EPAC2 antag
O=C(Nc1ccc(F)c(Cl)c1)C1Cc2ccccc2CN1S(=O)(=O)c1ccc(F)cc1 (configuration not stated),-5.6%,·,·,·,·
O=C(CC(c1cccs1)N1Cc2ccccc2C1=O)Nc1cccc(F)c1 (configuration not stated),-13.3%,·,·,·,·
O=C(O)c1cccc(N2C(=O)c3cccc4c(Cl)ccc(c34)C2=O)c1,-8.7%,-13.8%,0.7%,2.5%,-32.0%
Cc1ccc(C)c(N(C)C(=O)c2cc3c(s2)-c2ccccc2OC3)c1,-9.9%,·,·,·,·
CCOC(=O)c1cc2c(ccn2C)n1CC(=O)N1CCN(c2ccc(F)cc2)CC1,-14.7%,2.1%,-3.3%,-11.2%,3.9%
CCN1CCc2c(sc(NC(=O)c3ccc(S(=O)(=O)N(CC)c4ccccc4)cc3)c2C(N)=O)C1,28.2µM*,?,-124.4%,24.2%,-11.8%
Cc1cccc(N2C(=O)c3cccc4cccc(c34)C2=O)c1,-23.1%,-1.3%,-2.1%,-5.9%,5.3%
Cc1ccc(NC(=O)C(=O)c2cc(C)n(-c3ccc(F)cc3)c2C)cc1C,-2.3%,·,·,·,·
O=C(O)c1ccc(Nc2nc3ccccc3nc2NS(=O)(=O)c2cccs2)cc1,-15.7%,?,-3.0%,0.4%,-4.4%
O=[N+]([O-])c1ccc(Sc2cccc[n+]2[O-])c2nonc12,?,35.5µM*,-9.6%,-20.3%,56.2µM*
CC(C)OC(=O)c1c(NC(=O)C2c3ccccc3Oc3ccccc32)sc2c1CCCC2,-23.9%,·,·,·,·
Cc1cccc(C)c1-n1cccc1/C=C1\SC(=S)N(c2cccc(C(=O)O)c2)C1=O,?,50.1µM*,-4.2%,0.9%,?
CN1/C(=C\C=C(C#N)C#N)C(C)(C)c2ccccc21,?,-10.3%,63.1µM*,-19.1%,i
CN(C)c1ccc(C(=O)Nc2c(C(=O)NC(C)(C)C)oc3ccccc23)cc1,-18.7%,·,·,·,·
Cc1cc(/C=C2\SC(=S)NC2=O)c(C)n1C,-18.6%,?,-6.1%,-0.4%,-2.1%
Cc1cc(NC(=O)C(C)SCC(=O)O)no1 (configuration not stated),-23.4%,-1.6%,9.1%,15.9%,-3.5%
CCC(=O)N1CCc2cc(Br)cc(S(=O)(=O)CCC(=O)N3CCN(c4cc(C)ccc4C)CC3)c21,1.3%,·,·,·,·
Cc1ccc(NC2=C/C(=N\S(=O)(=O)c3cccs3)c3ccccc3C2=O)c(C)c1,2µM*,-18.3%,12.7%,6.8%,-9.0%
Cc1ccccc1C1=C/C(=C(\SS/C(C(=O)c2ccc(OCC(=O)O)c(Cl)c2Cl)=C2\C=C(c3ccccc3C)SS2)C(=O)c2ccc(OCC(=O)O)c(Cl)c2Cl)SS1,31.6µM*,50.1µM*,-0.8%,0.2%,70.8µM*
Cn1cc([C@]2(O)C(=O)Nc3ccc(Br)cc32)c2ccccc21,·,-0.2%,-1.6%,-5.0%,50.1µM*
